Measurements reported in PubChem BioAssay AID1345085 (National Center for Advancing Translational Sciences (NCATS), 2018).
Records with an inconclusive call do not appear. Calls of active or inactive are those of the source. Calls follow the shape of the dose curve; as a rule, active = well fitted cell-killing curve with a large enough effect; inconclusive = small, poorly fitted or top-dose-only effect, or effect the other way; inactive = no such curve, though single readings can be large or run the other way.

Tested on: JEG-3
Assay: Confirmatory qHTS for gynecologic anti-cancer compounds from libraries of approved drugs and bioactive compounds; also: nearly all actives have a fitted effect of over 55% in size
Settings: gynecologic cancer cell panel viability, ATPlite luminescence, 48 h; series mostly up to 57.6 µM
Summary of the method: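 IC50 values derive from an ATPlite ATP-content luminescence assay following 48 h treatment at 37 C. Each compound ran as an 11-concentration, threefold series (57.5 uM to 0.977 nM); HEK 293T served as control line for selectivity index.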
Potency is read from the fitted curve at half-maximal effect.

| Compound | Potency |
| --- | --- |
| C[C@]12CC[C@H]3[C@@H](CCC4=CC(=O)CC[C@@H]43)[C@@H]1CC[C@@H]2OC(=O)CCc1ccccc1 | inactive |
| CCOc1ccccc1-n1c(C(C)N2CCN(C(=O)COc3ccc(Cl)cc3)CC2)nc2ccccc2c1=O (centres undefined) | 10.9 µM (active) |
| CCN1CCN(C(=O)Cc2ccc(Nc3ncc(F)c(Nc4ccc(C(=O)Nc5ccccc5Cl)cc4)n3)cc2)CC1 | inactive |
| C/C=C(/C)C(=O)O[C@H]1C(C)=C2[C@H]([C@@H]1OC(=O)CCCCCCC)[C@@](C)(OC(C)=O)C[C@H](OC(=O)CCC)[C@@]1(O)[C@H]2OC(=O)[C@@]1(C)O | 0.0544 µM (active) |
| C=C(C)[C@H]1Cc2c(ccc3c2O[C@@H]2COc4cc(OC)c(OC)cc4[C@@H]2C3=O)O1 | 0.0273 µM (active) |
| CCC(=O)O[C@H]1CC[C@H]2[C@@H]3CCC4=CC(=O)CC[C@]4(C)[C@H]3CC[C@]12C | inactive |
| O=C(O)Cc1ccccc1 | inactive |
| C[C@H]1CCC/C=C/C2C[C@H](O)C[C@H]2[C@H](O)/C=C/C(=O)O1 (some centres undefined) | 0.344 µM (active) |
| Cc1sc2c(c1C)C(c1ccc(Cl)cc1)=NC(CC(=O)OC(C)(C)C)c1nnc(C)n1-2 (centres undefined) | 1.93 µM (active) |
